# Experimental data as given in ChEMBL document CHEMBL1961873, “Compounds: GSK PKIS; Assays: Nanosyn kinase panel” (2012).
# Assays:
# [1] = target: T1, Mitogen-activated protein kinase 12 (Homo sapiens) (UniProt P53778); details: at 1 µM;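 further: values are averaged p38gamma kinase inhibition readings, compounds tested at 1 µM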
# T1 sequence (whole entry): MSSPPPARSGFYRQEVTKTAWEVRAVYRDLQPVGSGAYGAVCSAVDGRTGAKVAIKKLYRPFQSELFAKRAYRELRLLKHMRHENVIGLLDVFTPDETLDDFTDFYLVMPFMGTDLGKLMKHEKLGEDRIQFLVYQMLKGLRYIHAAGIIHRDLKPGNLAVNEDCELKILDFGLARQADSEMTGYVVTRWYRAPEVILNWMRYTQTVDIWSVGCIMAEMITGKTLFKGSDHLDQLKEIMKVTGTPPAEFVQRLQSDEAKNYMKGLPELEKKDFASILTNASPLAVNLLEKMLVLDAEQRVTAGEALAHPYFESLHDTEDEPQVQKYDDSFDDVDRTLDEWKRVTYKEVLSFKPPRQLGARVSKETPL
# [2] = target: SRSF protein kinase 1 (Homo sapiens) (UniProt Q96SB4); details: at 0.1 µM
# SRSF protein kinase 1 (Homo sapiens), sequence (Q96SB4 whole entry, canonical isoform): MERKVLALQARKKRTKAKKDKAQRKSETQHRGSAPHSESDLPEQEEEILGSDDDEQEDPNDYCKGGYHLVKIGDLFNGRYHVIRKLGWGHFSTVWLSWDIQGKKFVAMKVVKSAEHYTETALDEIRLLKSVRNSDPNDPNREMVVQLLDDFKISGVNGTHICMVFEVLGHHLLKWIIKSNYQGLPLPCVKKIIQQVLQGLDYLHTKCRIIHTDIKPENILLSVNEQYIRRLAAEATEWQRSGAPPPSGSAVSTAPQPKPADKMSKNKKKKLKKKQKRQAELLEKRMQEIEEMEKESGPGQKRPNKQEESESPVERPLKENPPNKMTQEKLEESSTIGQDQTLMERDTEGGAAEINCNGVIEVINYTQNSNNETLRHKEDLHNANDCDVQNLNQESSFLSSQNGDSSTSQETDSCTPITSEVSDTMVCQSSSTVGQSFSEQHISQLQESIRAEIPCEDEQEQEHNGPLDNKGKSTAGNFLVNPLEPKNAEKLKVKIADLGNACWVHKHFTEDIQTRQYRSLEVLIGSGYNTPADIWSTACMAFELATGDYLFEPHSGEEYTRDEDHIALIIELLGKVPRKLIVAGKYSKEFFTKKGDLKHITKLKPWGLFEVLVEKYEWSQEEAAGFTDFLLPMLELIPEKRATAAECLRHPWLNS
# [3] = target: SRSF protein kinase 1 (Homo sapiens) (UniProt Q96SB4); details: at 1 µM
# [4] = target: Phosphatidylinositol 4,5-bisphosphate 3-kinase catalytic subunit alpha isoform (Homo sapiens) (UniProt P42336); details: at 0.1 µM
# Phosphatidylinositol 4,5-bisphosphate 3-kinase catalytic subunit alpha isoform (Homo sapiens), sequence (P42336 whole entry, canonical isoform): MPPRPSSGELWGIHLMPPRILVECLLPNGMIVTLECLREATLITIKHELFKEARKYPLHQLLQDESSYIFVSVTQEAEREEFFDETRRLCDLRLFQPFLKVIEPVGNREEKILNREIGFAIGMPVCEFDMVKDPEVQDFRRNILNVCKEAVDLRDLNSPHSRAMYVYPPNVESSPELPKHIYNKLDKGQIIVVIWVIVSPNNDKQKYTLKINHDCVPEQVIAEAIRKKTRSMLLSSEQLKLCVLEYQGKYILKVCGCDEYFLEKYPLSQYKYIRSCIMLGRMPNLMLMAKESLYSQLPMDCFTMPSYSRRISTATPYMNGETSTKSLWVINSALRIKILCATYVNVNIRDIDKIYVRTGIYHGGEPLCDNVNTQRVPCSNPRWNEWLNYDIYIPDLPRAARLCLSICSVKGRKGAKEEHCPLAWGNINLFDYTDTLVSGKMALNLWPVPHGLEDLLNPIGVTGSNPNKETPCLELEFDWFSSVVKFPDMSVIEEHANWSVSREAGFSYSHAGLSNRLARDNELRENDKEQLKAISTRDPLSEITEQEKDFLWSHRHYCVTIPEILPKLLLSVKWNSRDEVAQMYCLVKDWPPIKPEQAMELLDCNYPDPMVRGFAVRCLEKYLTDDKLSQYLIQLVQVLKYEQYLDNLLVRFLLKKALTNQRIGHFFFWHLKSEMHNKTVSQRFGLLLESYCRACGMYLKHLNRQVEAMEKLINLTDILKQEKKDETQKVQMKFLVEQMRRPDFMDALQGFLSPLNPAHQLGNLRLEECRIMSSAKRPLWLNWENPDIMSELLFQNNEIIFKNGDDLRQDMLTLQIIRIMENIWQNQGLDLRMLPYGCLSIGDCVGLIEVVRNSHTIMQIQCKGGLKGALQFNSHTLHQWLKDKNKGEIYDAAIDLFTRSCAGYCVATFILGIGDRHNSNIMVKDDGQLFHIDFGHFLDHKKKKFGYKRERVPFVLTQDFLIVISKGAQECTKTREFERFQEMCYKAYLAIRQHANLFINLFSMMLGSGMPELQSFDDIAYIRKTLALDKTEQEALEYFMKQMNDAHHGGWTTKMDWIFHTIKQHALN
# [5] = target: Phosphatidylinositol 4,5-bisphosphate 3-kinase catalytic subunit alpha isoform (Homo sapiens) (UniProt P42336); details: at 1 µM
# [6] = target: T2, Phosphatidylinositol 4,5-bisphosphate 3-kinase catalytic subunit delta isoform (Homo sapiens) (UniProt O00329); details: at 0.1 µM
# T2 sequence (whole entry): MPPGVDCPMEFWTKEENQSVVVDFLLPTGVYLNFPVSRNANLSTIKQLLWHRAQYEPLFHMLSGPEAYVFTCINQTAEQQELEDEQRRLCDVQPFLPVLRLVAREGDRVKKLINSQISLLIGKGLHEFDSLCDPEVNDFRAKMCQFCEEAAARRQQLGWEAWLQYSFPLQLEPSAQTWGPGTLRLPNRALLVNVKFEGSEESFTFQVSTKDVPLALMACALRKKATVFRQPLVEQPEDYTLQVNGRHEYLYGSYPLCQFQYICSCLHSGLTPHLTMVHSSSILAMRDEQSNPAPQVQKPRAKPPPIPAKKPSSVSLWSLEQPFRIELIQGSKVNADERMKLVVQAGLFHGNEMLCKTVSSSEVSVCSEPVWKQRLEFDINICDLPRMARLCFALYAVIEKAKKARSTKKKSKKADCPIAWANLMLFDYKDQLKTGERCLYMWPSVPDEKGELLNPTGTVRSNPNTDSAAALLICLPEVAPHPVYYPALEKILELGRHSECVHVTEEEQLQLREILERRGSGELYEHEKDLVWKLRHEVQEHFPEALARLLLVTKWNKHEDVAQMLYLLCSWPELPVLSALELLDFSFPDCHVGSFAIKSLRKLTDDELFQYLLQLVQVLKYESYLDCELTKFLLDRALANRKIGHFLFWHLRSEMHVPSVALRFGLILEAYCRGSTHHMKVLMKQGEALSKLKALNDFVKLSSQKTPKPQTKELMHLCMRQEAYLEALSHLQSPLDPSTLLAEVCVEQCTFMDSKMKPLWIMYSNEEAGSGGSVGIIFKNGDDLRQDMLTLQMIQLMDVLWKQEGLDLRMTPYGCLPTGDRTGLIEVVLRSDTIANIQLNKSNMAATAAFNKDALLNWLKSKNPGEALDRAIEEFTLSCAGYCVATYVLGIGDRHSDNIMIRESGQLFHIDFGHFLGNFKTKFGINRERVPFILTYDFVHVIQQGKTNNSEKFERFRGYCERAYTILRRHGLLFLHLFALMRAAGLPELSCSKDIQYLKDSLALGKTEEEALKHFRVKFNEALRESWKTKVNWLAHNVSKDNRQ
# [7] = target: T2, Phosphatidylinositol 4,5-bisphosphate 3-kinase catalytic subunit delta isoform (Homo sapiens); details: at 1 µM
# [8] = target: Phosphatidylinositol 4-kinase beta (Homo sapiens) (UniProt Q9UBF8); details: at 0.1 µM
# Phosphatidylinositol 4-kinase beta (Homo sapiens), sequence (Q9UBF8 2-816 limits assumed): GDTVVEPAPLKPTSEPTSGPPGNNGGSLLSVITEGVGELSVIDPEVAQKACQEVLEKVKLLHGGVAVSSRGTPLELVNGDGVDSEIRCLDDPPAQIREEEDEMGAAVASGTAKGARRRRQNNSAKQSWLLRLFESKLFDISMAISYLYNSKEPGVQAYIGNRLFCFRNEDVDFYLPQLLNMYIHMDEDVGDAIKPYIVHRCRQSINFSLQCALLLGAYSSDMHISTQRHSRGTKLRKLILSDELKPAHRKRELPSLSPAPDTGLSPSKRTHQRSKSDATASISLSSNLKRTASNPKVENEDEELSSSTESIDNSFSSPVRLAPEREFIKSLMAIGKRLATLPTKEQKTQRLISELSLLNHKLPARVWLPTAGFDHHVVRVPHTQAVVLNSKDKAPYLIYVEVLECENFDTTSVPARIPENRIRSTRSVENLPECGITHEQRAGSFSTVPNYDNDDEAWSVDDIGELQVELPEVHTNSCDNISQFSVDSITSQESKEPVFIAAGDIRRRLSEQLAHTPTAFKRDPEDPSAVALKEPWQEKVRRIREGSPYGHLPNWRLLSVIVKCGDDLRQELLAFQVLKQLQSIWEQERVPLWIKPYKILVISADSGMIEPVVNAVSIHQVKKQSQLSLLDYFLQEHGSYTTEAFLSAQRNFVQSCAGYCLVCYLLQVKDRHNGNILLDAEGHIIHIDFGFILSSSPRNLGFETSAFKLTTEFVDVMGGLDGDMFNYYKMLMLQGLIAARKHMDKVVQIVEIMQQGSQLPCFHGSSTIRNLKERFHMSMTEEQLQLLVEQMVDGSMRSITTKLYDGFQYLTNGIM
# [9] = target: Phosphatidylinositol 4-kinase beta (Homo sapiens) (UniProt Q9UBF8); details: at 1 µM
# [10] = target: Sphingosine kinase 1 (Homo sapiens) (UniProt Q9NYA1); details: at 0.1 µM;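 further: mean percent inhibition of SPHK1 activity, measured within the GSK PKIS screening panel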
# Sphingosine kinase 1 (Homo sapiens), sequence (Q9NYA1 whole entry): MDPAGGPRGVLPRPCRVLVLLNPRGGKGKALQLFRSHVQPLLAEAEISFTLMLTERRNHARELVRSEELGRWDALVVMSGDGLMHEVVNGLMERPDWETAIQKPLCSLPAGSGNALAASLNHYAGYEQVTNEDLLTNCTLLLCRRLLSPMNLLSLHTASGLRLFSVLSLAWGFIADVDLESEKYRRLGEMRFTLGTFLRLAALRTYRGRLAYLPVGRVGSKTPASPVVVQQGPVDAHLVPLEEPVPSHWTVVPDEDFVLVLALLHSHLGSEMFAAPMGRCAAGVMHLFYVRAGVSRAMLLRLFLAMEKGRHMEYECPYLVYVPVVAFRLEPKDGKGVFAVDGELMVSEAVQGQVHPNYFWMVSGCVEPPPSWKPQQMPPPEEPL
SMILES,inhibition [1] [%],inhibition [2] [%],inhibition [3] [%],inhibition [4] [%],inhibition [5] [%],inhibition [6] [%],inhibition [7] [%],inhibition [8] [%],inhibition [9] [%],inhibition [10] [%]
NS(=O)(=O)c1ccc(N/N=C2\C(=O)Nc3ccc(Cl)cc32)cc1,2.14,-1.45,0.49,2.11,2.12,0.01,0.13,5.17,-1.54,0.4
CS(=O)(=O)Nc1cccc(-c2ccc3c(NC(=O)C4CC4)n[nH]c3c2)c1,0.75,-2.53,-4.93,-0.25,-0.59,1.13,4.97,-1.63,4.39,0.08
COc1cc(Nc2nccc(-c3cnn4ncccc34)n2)cc(OC)c1,5.11,-0.28,4.85,2.19,20.5,6.1,35,-0.41,14.9,0
Cc1ccc(NC(=O)CC2CC2)cc1-c1ccc(C(=O)NCC2CC2)cc1,2.02,-0.1,1.32,2.05,3.63,0.9,1.78,-3.28,-2.41,-0.38
NC(=O)c1sc(-n2cnc3ccccc32)cc1OCc1ccccc1Br,5.59,-3.49,-2.38,4.02,4.31,2.31,4.24,0.67,-1.28,1.25
COc1cc2ncnc(Nc3ccc4c(cnn4Cc4ccccc4)c3)c2cc1OC,3.71,-4.03,-2.33,1.81,2.38,0.53,1.87,1.81,4.03,0.61
NS(=O)(=O)c1ccc(Nc2cc(-c3cccc(O)c3)n[nH]2)cc1,3.15,-3.05,-2.8,4.26,7.56,2.48,4.98,-1.18,-1.14,1.67
CCCN1CCCC(c2ccc(Nc3nc(Nc4cc(F)ccc4C(N)=O)c4cc[nH]c4n3)c(OC)c2)C1 (stereo not given),3.39,-0.71,7.5,2.9,5.55,2.18,9.74,-3.21,-1.21,-0.22
CN(C)C(=O)O[C@H]1CN[C@H](C#Cc2cc3ncnc(Nc4ccc(OCc5cccc(F)c5)c(Cl)c4)c3s2)C1,1.22,-0.93,-1.25,1.47,31.7,1.7,17.4,4.95,-3.29,0.36
COC(=O)c1ccc2c(c1)C(=Cc1cc(Br)c(O)c(Br)c1)C(=O)N2,7.78,-4.19,-1.41,20.2,71.1,-9.64,-7.81,43.6,87.4,1.25
CN(c1ccc(NC(=O)Nc2ccc(OC(F)(F)F)cc2)cc1)c1ccnc(Nc2cccc(S(N)(=O)=O)c2)n1,11.2,-0.74,1.1,2.98,5.04,1.08,3.29,-1.47,3.37,-0.13
CC(C)c1ccc(Nc2nccc(-c3cnn4ncccc34)n2)cc1,4.14,-1.68,-0.8,1.41,4.52,2.45,6.78,2.86,3.34,4.11
O=C1Nc2ccc(-c3cccnc3)cc2C1=Cc1cc(Br)c(O)c(Br)c1,2.31,-1.92,-2.45,11.3,55.5,-8.03,-3.91,35.2,77.7,5.72
OCc1ccc(-c2nc(-c3ccccn3)c(-c3ccc4c(c3)OCO4)[nH]2)cc1,2.49,-1.33,-3.19,3.36,2.23,1.52,3.07,-1.63,-0.21,0
CCS(=O)(=O)c1ccc(OC)c(Nc2nccc(N(C)c3ccc4c(C)n[nH]c4c3)n2)c1,3.12,-3.64,-4.44,4.66,3.7,2.01,2.75,0.2,-1.28,4.16
Cc1cc(-c2ccccn2)cc(C)c1/C=C/c1cncc(-c2nn[nH]n2)c1,5.02,-3.94,-5.12,3.8,3.72,0.41,-0.48,-1.8,0.81,0.97
Nc1nccc(C#Cc2cncnc2Nc2ccc(OCc3cccc(F)c3)c(Cl)c2)n1,3.22,-1.73,-2.48,2.82,4.72,1.22,4.71,-2.78,-0.63,-2.09
